Measured values: PubChem BioAssay AID488969 (Vanderbilt High Throughput Screening Facility, 2010)
In all, about 110,000 compounds were measured (“z-score”: median about -0.1, highest 2% from about 2 on). The sample holds the highest values, similar compounds and a random draw of the others, so the mix is not that of the screen. Activity calls are given as the source filed them.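 How the source made its calls: active means z-score in the third read window above 3 or below -3; inactive means the rest.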

Molecular target: Metabotropic glutamate receptor 8 (Rattus norvegicus) (UniProt P70579)
Experiment: rat mGluR8 modulators via GIRK flux, primary screen, cell-based, thallium flux, HTS (AID 488969)
Conditions: HEK293 rat mGluR8, GIRK (G protein-gated inwardly rectifying potassium channel) thallium flux, FluoZin2; at 10 µM; stronger effect = higher value; submaximal glutamate (EC20) added with thallium

Metabotropic glutamate receptor 8 (Rattus norvegicus), sequence (P70579 whole entry, looked up): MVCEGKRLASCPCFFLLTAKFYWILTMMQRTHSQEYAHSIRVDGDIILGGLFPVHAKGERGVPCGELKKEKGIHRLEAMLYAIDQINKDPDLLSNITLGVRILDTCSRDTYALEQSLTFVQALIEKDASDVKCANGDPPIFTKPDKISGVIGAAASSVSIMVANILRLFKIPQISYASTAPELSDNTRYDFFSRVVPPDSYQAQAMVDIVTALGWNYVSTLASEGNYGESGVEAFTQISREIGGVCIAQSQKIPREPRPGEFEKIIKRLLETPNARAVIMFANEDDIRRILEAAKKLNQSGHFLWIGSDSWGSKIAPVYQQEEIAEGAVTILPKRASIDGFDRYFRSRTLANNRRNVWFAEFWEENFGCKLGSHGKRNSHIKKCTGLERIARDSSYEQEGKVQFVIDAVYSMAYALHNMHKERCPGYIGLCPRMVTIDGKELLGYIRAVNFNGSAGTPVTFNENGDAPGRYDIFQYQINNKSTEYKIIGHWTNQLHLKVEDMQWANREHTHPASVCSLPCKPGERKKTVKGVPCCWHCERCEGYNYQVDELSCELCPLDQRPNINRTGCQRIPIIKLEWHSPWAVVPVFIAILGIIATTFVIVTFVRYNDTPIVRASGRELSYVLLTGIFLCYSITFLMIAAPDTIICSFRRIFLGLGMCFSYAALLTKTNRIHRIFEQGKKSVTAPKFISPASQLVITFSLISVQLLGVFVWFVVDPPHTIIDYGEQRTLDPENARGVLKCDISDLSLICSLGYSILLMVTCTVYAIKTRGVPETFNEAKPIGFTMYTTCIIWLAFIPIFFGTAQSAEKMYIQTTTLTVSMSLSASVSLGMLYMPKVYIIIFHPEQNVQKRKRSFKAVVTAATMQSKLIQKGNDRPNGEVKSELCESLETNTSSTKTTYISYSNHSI

| SMILES | z-score |
| --- | --- |
| O=C(Nc1ccc2c(c1)OCO2)C1CCN(C(=O)CSc2ncnc3ccccc23)CC1 | -0.185 |
| Cc1ccc(S(=O)(=O)N2CCC(C(=O)N3CCC[C@H]3C(=O)NCc3ccccc3)CC2)cc1 | -0.265 |
| COc1ccccc1C(=O)Nc1ccc2c(c1)OCO2 | 0.246 |
| COc1ccccc1C(=O)NNC(=S)NC(=O)c1sc2ccccc2c1Cl | 4.01 (active) |
| CCNC(=S)Nc1ccc(Oc2ccccc2)cc1 | 0.818 |
| CCC(=O)Nc1cccc(NC(=S)NC(=O)Cc2ccccc2)c1 | -0.281 |
| O=C(NC1CCCCC1)C(c1ccccc1)N(Cc1ccco1)C(=O)Cn1cnc2ccccc21 (stereo not given) | -1.29 |
| COC(=O)c1sc(N)nc1C(C)(C)C | -0.167 |
| Cc1ccccc1NC(=O)C1CCCN1S(=O)(=O)c1cccc2cccnc12 (stereo not given) | -0.0844 |
| CCCN(CC1CC1)C(=S)Nc1ccc(Oc2ccccc2)cc1 | 3.7 (active) |
| COc1cc(/C=C2\SC(=S)NC2=O)ccc1OS(=O)(=O)c1ccccc1 | 15.1 (active) |
| N=c1c2c(-c3ccccc3)c(-c3ccccc3)n(Cc3ccco3)c2ncn1Cc1ccccc1 | 0.528 |
| Cc1csc(SCC(=O)NCc2cccs2)n1 | 0.824 |
| CCOC(=O)c1csc(NC(=O)CSc2nnnn2-c2ccc(OC)cc2)n1 | 0.0329 |
| S=C(Nc1ccc(OCc2ccccc2)cc1)Nc1cccc(Cl)c1Cl | 0.844 |
| O=C(/C=C/c1ccc(Br)cc1)c1ccco1 | -0.0794 |
| CC(=O)c1cnc(N(C)C)s1 | 0.141 |
| O=C(COc1ccccc1)Nc1ccc([N+](=O)[O-])cc1 | 0.423 |
| C/C(=N\NC(=O)c1ccccc1C)c1cccc([N+](=O)[O-])c1 | -0.192 |
| Cc1cc(C)c(CSc2ncc(-c3ccc([N+](=O)[O-])cc3)[nH]2)c(C)c1 | -0.26 |
| Cn1ccnc1SCC(=O)c1cc2ccccc2o1 | 0.608 |
| Cc1ccc(C2c3c(oc4ccc(Cl)cc4c3=O)C(=O)N2CCCN2CCOCC2)o1 (stereo not given) | 3.95 (active) |
| Cc1cc(N2CCCCC2)nc2ccc(NC(=O)c3ccc(Br)o3)cc12 | -1.58 |

| SMILES | z-score |
| --- | --- |
| COc1cccc(CNC(=O)Cn2cc3c(n2)CCCCC3)c1 | -0.00462 |
| CC(=O)Nc1ccc(C(=O)NNC(=O)CCc2ccccc2)cc1 | -0.185 |
| Cc1ccccc1NS(=O)(=O)c1ccc(OCCNS(C)(=O)=O)cc1 | -0.0428 |
| CC1CC(C)(C)CC2(C1)NC(=O)N(CC(=O)NCC(c1ccco1)N1CCCCC1)C2=O (stereo not given) | 0.771 |
| CC(C)(C)C(=O)/C=c1\[nH]c(=O)/c(=C\c2ccc(F)cc2)s1 | 5.06 (active) |
| COc1ccsc1C(=O)N1CCN(Cc2ccc3c(c2)OCO3)CC1 | -0.0804 |
| COc1ccccc1N1CCN(CCCC(=O)c2ccc(F)cc2)CC1 | -0.123 |
| O=C(CN1CCOCCOCCOCC1)Nc1ccccc1 | 0.274 |
| Cc1ccc(NC(=O)c2cc(NC(=O)CCC(=O)O)ccc2N2CCCCC2)cc1 | 4.06 (active) |
| O=C(c1ccccc1)N1CCCC(c2nc3c(nnn3Cc3ccccc3)c(=O)[nH]2)C1 (stereo not given) | -0.398 |
| CCCN1CCC(NC(=O)Nc2ccc(OC)c(OC)c2)CC1 | 0.00828 |
| Cc1cc(N=Cc2cc(Br)ccc2O)no1 | -1.2 |
| CN(C)CCCNc1oc(-c2cccc(Cl)c2)nc1C#N | -0.825 |
| Cc1nc2c(C)cccc2cc1C(=O)N/N=C/c1cccnc1 | -0.392 |
| CCOCCc1nnc(NC(=O)c2cccc(F)c2)s1 | -0.243 |
| CCCN1C/C(=C/c2ccc3c(c2)OCO3)C(=O)/C(=C/c2ccc3c(c2)OCO3)C1 | -0.565 |
| O=C1/C(=C/c2cccnc2)SC(=S)N1c1ccc(F)cc1 | -0.12 |
| c1ccc2c(N3CCCCC3)nc(N3CCCC3)nc2c1 | 0.2 |
| Cc1ccc(-c2n[nH]c(=S)n2/N=C/c2cccs2)cc1 | 2.22 |
| Cc1ccc2c(c1)CCCN2C(=O)c1ccncc1 | 0.255 |
| Cc1[nH]n(-c2ccccc2)c(=O)c1N=Nc1nccs1 | 14.8 (active) |
| O=C(c1ccccc1F)N1CCN=C1SCc1cccnc1 | 0.643 |
| CCc1cccc(CC)c1NC(=O)CSc1nnc(C(C)C)n1CC | 0.342 |

| SMILES | z-score |
| --- | --- |
| CCCCCCCC(=O)NNC(=O)c1ccc([N+](=O)[O-])cc1 | -0.209 |
| Cc1snc(SCC(=O)N/N=C(\N)COc2ccc(F)cc2)c1C#N | 0.165 |
| COc1ccc2nc(NC(=O)c3cccc(-c4cc5ccccc5oc4=O)c3)sc2c1 | 0.372 |
| COc1ccc(/C=C2\SC(c3ccc(C)cc3)=NC2=O)cc1OC | -1.87 |
| CCOc1ccc(C(=O)NC(=S)N2CCN(c3ccc(C(F)(F)F)cc3[N+](=O)[O-])CC2)cc1 | 0.854 |
| CCN(C(=O)CN1CCN(c2ccccc2OC)CC1)c1c(N)n(Cc2ccccc2)c(=O)[nH]c1=O | 0.391 |
| CCN(CC)S(=O)(=O)c1ccc2nnn(OCC(=O)Nc3cccc(C#N)c3)c2c1 | -0.793 |
| Cn1nnnc1SCC(=O)Nc1ccccc1C(=O)NCc1ccccc1 | 0.00964 |
| C=CCN(CC=C)C(=S)NC(=O)c1ccc(C)c(Br)c1 | 15.3 (active) |
| CC(=O)Nc1ccc(S(=O)(=O)NCC(C)NS(=O)(=O)c2ccc(NC(C)=O)cc2)cc1 (stereo not given) | 0.018 |
| CCCCOc1ccc(C(=O)N2CC(C)OC(C)C2)cc1 (stereo not given) | -0.154 |
| O=C(Nc1cccc(Cl)c1)Nc1ccc(Cl)cn1 | 0.563 |
| O=c1c2cc(Br)ccc2[nH]c(=S)n1Cc1cccnc1 | 1.87 |
| COc1ccc(C(=O)NC(=S)N2CCCCC2)cc1[N+](=O)[O-] | 1.25 |
| Cc1ccc(-c2noc(CCC(=O)N(C)c3ccccc3C)n2)cc1 | 0.361 |
| CCOC(=O)c1cnc(-n2nc(C)cc2C)nc1Nc1ccccc1OC | 0.0785 |
| Cc1ccc(NC(=O)CSc2nnc(CCNC(=O)OC(C)(C)C)o2)c(C)c1 | 2.11 |
| Fc1ccc(-c2cc(-c3nnc4n3CCCCC4)c3ccccc3n2)cc1 | -0.316 |
| O=C(NC1CC1)c1ccc(CSCc2cccc(F)c2)o1 | 4.11 (active) |
| Cc1cc(C)c2oc(-c3ccc(C)c(NC(=S)NC(=O)c4cccs4)c3)nc2c1 | 3.57 (active) |
| CN1CCN(/C=N/c2c(C#N)cnn2-c2ccccc2)CC1 | 0.237 |
| C=C(C)C1CC=C(C)/C(=N/NC(=O)CNc2ccc(OCC)cc2)C1 (stereo not given) | 1.99 |
| CCCN1CCC(NC(=O)Nc2ccc(F)cc2F)CC1 | 2.81 |

| SMILES | z-score |
| --- | --- |
| CC(C)c1ccc(OCC(=O)Nc2ccc(OC(F)(F)F)cc2)cc1 | -0.173 |
| COC(=O)c1cc2c(s1)-c1ccccc1OC2 | -0.0119 |
| CCCC(=O)Nc1nnc(SCC)s1 | 0.0928 |
| COCCCNCCCCOc1cccc(Br)c1 | 0.266 |
| Cc1cc(C)cc(NS(=O)(=O)c2ccc(NC(=S)Nc3ccccc3)cc2)c1 | 9.02e-05 |
| Cc1cc(Nc2ccccc2)nc(NCc2ccccc2)n1 | 2.34 |
| Cn1c(=O)oc2cc(S(=O)(=O)NCc3ccccc3)ccc21 | 0.611 |
| CCN(CC)CCCNc1oc(-c2cccc(Cl)c2)nc1C#N | 1.31 |
| O=S(=O)(c1ccc2ccccc2c1)N1CCC(c2nc(-c3ccncc3)no2)CC1 | 0.107 |
| Cc1ccc2nsnc2c1S(=O)(=O)NC1CC1 | 0.516 |
| CCOC(=O)CSC1=Nc2ccccc2C2=NC(CC(=O)NCc3ccc(OC)cc3)C(=O)N12 (stereo not given) | 0.556 |
| CCOc1ccc(NC(=S)Nc2ccc(C)c([N+](=O)[O-])c2)cc1 | 0.652 |
| Cc1ccc(NC(=O)Cc2ccccc2Cl)cc1S(=O)(=O)N(C)C | 12.9 (active) |
| Cn1c(=O)c(NCCc2ccccc2)c2c3c(cccc31)C(=O)c1ccccc1-2 | 1.94 |
| Cc1occc1C(=O)OCC(=O)Nc1ccc(F)cc1 | 0.794 |
| COc1cc2c(cc1NC(=O)Nc1ccc(C)cc1)oc1ccccc12 | -0.398 |
| CCNC(=O)c1ccccc1NC(=O)c1cccc(S(=O)(=O)N2CCC(C)CC2)c1 | -1.17 |
| O=S(=O)(c1ccccc1)c1nc(-c2ccccc2)oc1N1CCCCC1 | -0.0433 |
| O=C(NCc1cccnc1)c1cccc(Cl)c1 | 0.278 |
| COc1ccc(OCC(O)CN(C2CCCCC2)C2CCCCC2)cc1 (stereo not given) | 0.744 |
| COc1ccc(C(=O)NNC(=O)CN2CCC(n3nnc4cc(F)ccc43)CC2)cc1 | -0.223 |
| O=C(CCc1ccc(S(=O)(=O)N2CCOCC2)cc1)N1CCCC1 | 2.62 |
| CCN(CC)C(=O)CSc1ncnc2sc(-c3ccccc3)cc12 | 7.95 (active) |

| SMILES | z-score |
| --- | --- |
| COCCSc1ccccc1C(=O)Nc1ccncc1 | 0.236 |
| CN(C(=O)c1ccc(C(=O)N(C)C2CCCCC2)cc1)C1CCCCC1 | 0.244 |
| Cc1ccc(C)c(NC(=O)Cc2csc(-c3ccccc3)n2)c1 | -0.0885 |
| O=c1oc2cc(OCc3ccc(F)cc3F)ccc2cc1-c1ccc2ccccc2n1 | -0.209 |
| Cc1ccc(C(=O)NC(=S)Nc2ccccc2N2CCCC2)cc1[N+](=O)[O-] | 0.134 |
| Nc1nc(CSC(=S)N2CCOCC2)nc(Nc2ccccc2)n1 | 2.25 |
| Cc1cccc(/C=N/n2c(-c3ccccn3)n[nH]c2=S)c1 | -0.174 |
| Cc1ccc(S(=O)(=O)N2Cc3ccccc3CC2C(=O)Nc2ccc3c(c2)OCO3)cc1 (stereo not given) | -0.0374 |
| CCOC(=O)/C=C/C(=O)Nc1ccccc1-c1ccccc1NC(=O)/C=C/C(=O)OCC | -0.138 |
| COCCCn1c(C)nnc1SCC(=O)NCc1ccco1 | -0.305 |
| CCOc1ccc(C(=O)CN2CCN(S(=O)(=O)c3ccc(OC)cc3)CC2)cc1 | -0.414 |
| O=C(Nc1ccc(NC(=S)NC(=O)c2cccs2)cc1)c1ccccc1 | -0.193 |
| Cc1ccc(C)c(N2CCN(S(=O)(=O)c3c(C)noc3/C=C/N(C)C)CC2)c1 | -0.559 |
| O=C(NC1CCCc2ccccc21)C1CCN(S(=O)(=O)c2ccccc2F)CC1 (stereo not given) | -0.424 |
| CCC1=NN(C(=O)Cc2ccc([N+](=O)[O-])cc2)C(O)(c2ccc(Br)cc2)C1 (stereo not given) | -0.206 |
| CCOc1ccc(Br)cc1/C(C)=N\NC1=NCCN1 | 3.75 (active) |
| CCOC(=O)c1cc(NC(=O)COc2ccc([N+](=O)[O-])cc2)cc(C(=O)OCC)c1 | -0.0752 |
| CCOC(=O)C1(C)NC(c2ccco2)C2C(=O)N(c3ccc(C)cc3)C(=O)C21 (stereo not given) | 0.153 |
| COc1ccccc1NC(=O)CSc1ccc2nnc(-c3cccnc3)n2n1 | -0.277 |
| C=CCNc1nc(N2CCCC2)nc2ccccc12 | 2.37 |
| CCCCCn1ccc(=N)cc1 | 1.99 |
| CCCCOc1ccc(CONS(=O)(=O)c2ccc(NC(C)=O)cc2)cc1Cl | -0.176 |
| Cc1occc1C(=O)Nc1cccc(C(=O)O)c1 | -0.0368 |
